Test results published in PubChem BioAssay (NCATS).
Results filed as inconclusive are left out. A number with no mark means an inactive call. Calls of active or inactive are those of the source. Calls follow the shape of the dose curve; as a rule, active = well fitted inhibition curve with a large enough effect; inconclusive = small, poorly fitted or top-dose-only effect; inactive = flat fitted curve, though single readings scatter.

Test: Primary qHTS for inhibitors of nuclear receptor binding SET domain protein 2 (NSD2) in an isogenic RCH-ACV NSD2 p.E1099K mutant (9B) (AID 1645876); also: nearly all actives have a fitted effect of over 70% in size
Conditions: RCH-ACV (leukaemia line) NSD2 E1099K (9B) viability, CellTiter-Glo, 72 h; series mostly up to 44.9 µM; activity change, negative = viability loss: at the top concentration
% is scaled to controls: 0 for no effect and ±100 for the full control effect; potency is read from the fitted curve at half-maximal effect.

Compound	activity change, negative = viability loss	Potency	outcome
CC1CCC2(C(=O)OC3OC(CO)C(O)C(O)C3O)CCC3(C(=O)O)C(=CCC4C5(C)CCC(OC6OC(C)C(O)C(O)C6O)C(C)(C)C5CCC43C)C2C1C (centres undefined)	-7.44% [at 17.3 µM]		
C=C1C(OC(C)=O)C(=O)C2C(C)(C)C(OC(C)=O)CCC2(C)C1CC(OC(C)=O)/C(C)=C/COC(C)=O (centres undefined)	-23.9% [at 17.3 µM]		
CCCCC(=O)OCC(=O)[C@]1(O)Cc2c(O)c3c(c(O)c2[C@@H](O[C@H]2C[C@H](NC(=O)C(F)(F)F)[C@H](O)[C@H](C)O2)C1)C(=O)c1c(OC)cccc1C3=O		263 nM (active)	
CC1=CC(=O)CC(C)(C)C1CCC(C)OC1OC(COC(=O)c2cc(O)c(O)c(O)c2)C(O)C(O)C1O (centres undefined)			inactive [at 17.3 µM]
C[C@@H]1O[C@@H](O[C@H]2[C@H](O[C@H]3CO[C@@H](O[C@H]4CC[C@@]5(C)C(CC[C@]6(C)C5CC[C@]57OC[C@@]8(CC[C@](C)(CO)CC85)[C@H](O)C[C@]76C)C4(C)C)[C@H](O[C@@H]4O[C@H](CO)[C@@H](O)[C@H](O)[C@H]4O)[C@H]3O)O[C@H](CO)[C@@H](O)[C@@H]2O)[C@H](O)[C@H](O)[C@H]1O (some centres undefined)			inactive [at 9.23 µM]
CN1CC[C@@H](NC(=O)Nc2ccc(C#N)cc2)C[C@@H]1c1nc2ccccc2[nH]1	-6.81%		
CC1(C)CC2C(O)C3=C(CC(C)(O)C2C1)C(=O)OC3O (centres undefined)	-0.557%		
C=CC1(C)CC(O)C2(CCC3C(C)(C(=O)O)CCCC3(C)C2=O)C1 (centres undefined)	-18.1%		
C[C@@H]1O[C@@H](O[C@H]2[C@H](O)[C@@H](O)[C@H](OC[C@H]3O[C@@H](OC(=O)[C@]45CCC(C)(C)C[C@H]4C4=CCC6[C@@]7(C)C[C@H](O)[C@H](O[C@@H]8O[C@H](CO)[C@@H](O)[C@H](O)[C@H]8O)[C@@](C)(C(=O)O)C7CC[C@@]6(C)[C@]4(C)CC5)[C@H](O[C@@H]4O[C@H](CO)[C@@H](O)[C@H](O)[C@H]4O)[C@@H](O)[C@@H]3O)O[C@@H]2CO)[C@H](O)[C@H](O)[C@H]1O (some centres undefined)	-12.2% [at 9.23 µM]		
